The values below come from PubChem BioAssay.

The target in the test is Neurogenic locus notch homolog protein 3 (Homo sapiens) (UniProt Q9UM47). The test is described as follows: small molecules binding NOTCH3 protein – biochemical, 635/667 nm fluorescence, primary screen (AID 1096). Particulars: small-molecule microarray, 635 nm fluorescence, higher = more signal.
Sequence of Neurogenic locus notch homolog protein 3 (Homo sapiens) (Q9UM47 whole entry, looked up): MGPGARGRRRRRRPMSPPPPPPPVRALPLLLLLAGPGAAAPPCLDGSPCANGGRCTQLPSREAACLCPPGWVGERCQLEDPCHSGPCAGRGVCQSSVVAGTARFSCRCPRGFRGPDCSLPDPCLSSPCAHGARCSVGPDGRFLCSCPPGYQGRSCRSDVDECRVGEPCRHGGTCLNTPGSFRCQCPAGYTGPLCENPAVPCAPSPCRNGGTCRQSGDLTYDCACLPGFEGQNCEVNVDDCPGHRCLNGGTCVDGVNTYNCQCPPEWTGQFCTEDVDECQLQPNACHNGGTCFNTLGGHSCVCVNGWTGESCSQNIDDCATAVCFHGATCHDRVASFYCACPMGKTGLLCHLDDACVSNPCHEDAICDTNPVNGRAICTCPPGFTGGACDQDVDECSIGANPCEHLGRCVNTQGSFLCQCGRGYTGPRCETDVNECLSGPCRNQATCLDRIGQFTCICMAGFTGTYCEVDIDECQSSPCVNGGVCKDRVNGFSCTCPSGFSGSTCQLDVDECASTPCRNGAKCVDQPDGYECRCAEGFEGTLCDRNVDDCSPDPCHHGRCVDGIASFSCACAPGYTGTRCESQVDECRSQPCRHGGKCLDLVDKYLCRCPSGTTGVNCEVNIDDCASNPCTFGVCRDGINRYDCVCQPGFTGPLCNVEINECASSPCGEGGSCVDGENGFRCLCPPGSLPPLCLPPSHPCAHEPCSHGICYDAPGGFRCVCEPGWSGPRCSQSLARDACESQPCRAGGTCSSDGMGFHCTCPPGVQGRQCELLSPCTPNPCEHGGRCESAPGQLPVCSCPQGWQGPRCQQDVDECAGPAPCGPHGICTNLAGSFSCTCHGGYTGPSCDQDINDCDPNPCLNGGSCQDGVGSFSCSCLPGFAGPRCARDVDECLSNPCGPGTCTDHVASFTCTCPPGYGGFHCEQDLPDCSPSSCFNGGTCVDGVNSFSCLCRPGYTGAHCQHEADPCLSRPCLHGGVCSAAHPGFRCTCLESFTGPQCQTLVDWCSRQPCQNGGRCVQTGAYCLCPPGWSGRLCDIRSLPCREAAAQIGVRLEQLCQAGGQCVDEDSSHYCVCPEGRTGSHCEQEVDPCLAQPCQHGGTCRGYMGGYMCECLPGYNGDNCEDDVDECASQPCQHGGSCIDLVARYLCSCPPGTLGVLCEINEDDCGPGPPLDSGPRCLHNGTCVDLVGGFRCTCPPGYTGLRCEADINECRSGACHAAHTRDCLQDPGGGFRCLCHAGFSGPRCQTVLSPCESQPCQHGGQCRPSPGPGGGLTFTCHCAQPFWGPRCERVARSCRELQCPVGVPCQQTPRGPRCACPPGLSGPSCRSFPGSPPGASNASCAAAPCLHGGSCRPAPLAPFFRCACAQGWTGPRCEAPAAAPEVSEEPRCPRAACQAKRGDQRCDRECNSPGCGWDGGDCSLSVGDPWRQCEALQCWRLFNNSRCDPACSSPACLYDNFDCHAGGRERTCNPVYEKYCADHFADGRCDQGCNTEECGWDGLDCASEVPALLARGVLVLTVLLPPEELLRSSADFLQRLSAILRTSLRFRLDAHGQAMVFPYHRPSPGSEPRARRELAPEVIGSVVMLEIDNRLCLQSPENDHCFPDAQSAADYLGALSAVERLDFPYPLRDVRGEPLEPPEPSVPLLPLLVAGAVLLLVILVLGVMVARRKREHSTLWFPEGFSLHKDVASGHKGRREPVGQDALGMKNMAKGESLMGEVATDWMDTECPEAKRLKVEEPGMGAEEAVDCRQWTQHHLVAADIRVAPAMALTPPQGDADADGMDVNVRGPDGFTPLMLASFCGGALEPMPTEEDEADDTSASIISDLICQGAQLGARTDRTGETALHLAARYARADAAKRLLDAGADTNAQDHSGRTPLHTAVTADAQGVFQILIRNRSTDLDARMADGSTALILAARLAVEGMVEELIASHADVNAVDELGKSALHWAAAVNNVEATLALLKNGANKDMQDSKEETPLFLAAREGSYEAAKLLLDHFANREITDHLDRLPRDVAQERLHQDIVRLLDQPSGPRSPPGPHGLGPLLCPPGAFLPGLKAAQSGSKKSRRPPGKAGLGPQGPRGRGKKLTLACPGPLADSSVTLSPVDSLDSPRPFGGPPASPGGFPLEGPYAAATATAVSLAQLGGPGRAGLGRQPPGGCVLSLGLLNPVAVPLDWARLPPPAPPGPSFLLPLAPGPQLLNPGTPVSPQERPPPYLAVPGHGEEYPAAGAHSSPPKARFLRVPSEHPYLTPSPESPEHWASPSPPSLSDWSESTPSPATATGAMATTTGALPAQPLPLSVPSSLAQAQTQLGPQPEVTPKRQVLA
The compound `O=C1C=C[C@@H](O)[C@@H]2[C@@H]3C(=O)N(C4CCCCC4)C(=O)[C@@H]3CC[C@@H]12` came in with a composite z-score of 0.818.
The figure for `C[C@@H]1CC[C@H]2C(=O)OC(Cc3ccccc3)CN2[C@H]1c1ccc(Br)cc1` (stereo partly specified) is 0.0343.
The compound `O=C1[C@H]2[C@H]3[C@H](O)[C@H](O)CC(=NO[C@@H]4O[C@H](CO)[C@@H](O)[C@H](O)[C@H]4O)[C@H]3CC[C@H]2C(=O)N1c1ccc(F)cc1F` displayed a composite z-score of 0.365.
Regarding `COc1ccc(COC(=O)NN=C2C[C@@H](O)[C@@H](O)[C@@H]3[C@@H]4C(=O)N([C@@H](C)c5ccccc5)C(=O)[C@@H]4CC[C@H]23)cc1`, the composite z-score was -0.184.
In turn, `CC(=O)OC[C@H]1O[C@H](CC=NO[C@H](C)c2cn([C@@H]3COC[C@H]3O)nn2)C=C[C@@H]1OC(C)=O` had a composite z-score of 0.212.
`COc1ccc(O[C@H]2C=C[C@@H](c3ccccc3)O[C@@H]2CO)cc1` came in with a composite z-score of 0.0607.
On to `CCOC(=O)[C@H](Cc1ccccc1)NC(=O)CCC1CC(OC(=O)NCCc2ccc(F)cc2)CC2(CCCC(COC(=O)NCCOc3ccccc3)O2)O1` (stereo partly specified), for which the composite z-score is 1.07.
The figure for `O=C1C[C@@H](O)[C@@H](O)[C@@H]2[C@@H]3C(=O)N(C4CCCCC4)C(=O)[C@@H]3CC[C@@H]12` is 0.57.
`CC(CCN1CCCCc2nc(C)c(C)cc21)=NO[C@@H](C)c1cc(-c2c(C)cc(C)cc2C)no1`: the composite z-score is -1.55.
In turn, `CCOC(=O)[C@H](CC(C)C)NC(=O)CCC1CC(OC(=O)NCc2ccc3c(c2)OCO3)CC2(CCCC(COC(=O)NCCOc3ccccc3)O2)O1` (stereo partly specified) showed a composite z-score of 1.11.
As for `C=CC[C@@H]1C=C[C@H](ON=C(C)CCN2CCCc3nc(C)c(C)cc32)[C@@H](CO)O1`, the composite z-score is 0.946.
The figure for `O=C1CCCC=C1C(O)C1CCCCC1` (stereo unspecified) is 0.0627; for `CO[C@H]1COC(=O)CC=C[C@H](C)[C@H](OC)COC(=O)[C@@H](C)NC(=O)CC=C[C@@H]1C` it is 0.346; for `COC(=O)CC=C[C@@H](C)[C@@H](C=NOC[C@@H](C)[C@H](OCc1ccccc1)C(C)C)OC` it is 0.232.
In the case of `CC(C)CON=C1C[C@@H](O)[C@@H](O)[C@@H]2[C@@H]3C(=O)N(C(C)(C)C)C(=O)[C@@H]3CC[C@@H]12`, the composite z-score was -0.269.
Regarding `CC1(C)O[C@H]2OC([C@H](O)CON3C(=O)c4ccccc4C3=O)[C@H](O)[C@H]2O1` (stereo partly specified), the composite z-score worked out at 0.419.
With `CCOC(=O)CCN1C(=O)[C@H]2[C@H]3[C@H](O)[C@H](O)CC(=NNC(=O)OCC)[C@H]3CC[C@H]2C1=O`, the composite z-score is -0.818.
Turning to `CCN(CC)CC(O)CN1CCCCc2nc(C)c(C)cc21` (stereo unspecified), the composite z-score is 0.431.
`CC(C)=NO[C@@H](C)c1cn([C@H](CO)Cc2ccccc2)nn1` returned a composite z-score of 0.331.
`O=C(NN=C1C[C@@H](O)[C@@H](O)[C@@H]2[C@@H]3C(=O)N(Cc4ccccc4)C(=O)[C@@H]3CC[C@H]12)OCc1ccccc1` came in with a composite z-score of 0.577.
The figure for `CCOC(=O)CCN1C(=O)[C@H]2[C@H]3[C@H](O)[C@H](O)CC(=NOCC=C(C)CCC=C(C)C)[C@H]3CC[C@H]2C1=O` is 0.089.
`CC(=O)OC[C@H]1O[C@@H](ON=C2[C@H]3CCn4c(=O)n(-c5ccccc5)c(=O)n4[C@H]3[C@H](O)[C@@H]3O[C@H]23)[C@H](OC(C)=O)[C@@H](OC(C)=O)[C@@H]1OC(C)=O` came in with a composite z-score of 0.785.
Take `O=C1CCCC=C1C(O)COCc1ccccc1` (stereo unspecified): the composite z-score was -0.256.
For the compound `C[C@H]1CC[C@@H](C(=O)O)N[C@@H]1c1cccc(N2CCCC2=O)c1`, the composite z-score amounted to 0.408.
`COC(=O)[C@H](C)NC(=O)CCC1CC(OC(=O)NCc2ccc3c(c2)OCO3)CC2(CCCC(COC(=O)NCCCN3CCCC3=O)O2)O1` (stereo partly specified) displayed a composite z-score of 1.1.
In the case of `CC(C)(C)N1C(=O)[C@H]2[C@@H]3C(=CC[C@H]2C1=O)C(=O)[C@H]1O[C@H]1[C@H]3O`, the composite z-score was -0.615.
The figure for `CCOC(=O)NN=C1C[C@@H](O)[C@@H](O)[C@@H]2[C@@H]3C(=O)N(C[C@@H]4CCCO4)C(=O)[C@@H]3CC[C@H]12` is 0.411.
The figure for `CC(C)=CCCC(C)=CCON=C1C[C@@H](O)[C@@H](O)[C@@H]2[C@@H]3C(=O)N(Cc4ccc5c(c4)OCO5)C(=O)[C@@H]3CC[C@H]12` is 0.907; for `CC(=O)OC[C@H]1O[C@H](CC=NOC(C)CN2CCCCc3nc(C)c(C)cc32)C=C[C@@H]1OC(C)=O` (stereo partly specified) it is 1.01.
With `CCOC(=O)[C@H](Cc1ccccc1)NC(=O)CCC1CC(OC(=O)NCCc2ccc(F)cc2)CC2(CCCC(COC(=O)NCc3cccc(C(F)(F)F)c3)O2)O1` (stereo partly specified), the composite z-score worked out at 1.11.
`O=C1C=C[C@@H](O)[C@@H]2[C@@H]3C(=O)N(Cc4ccc5c(c4)OCO5)C(=O)[C@@H]3CC[C@@H]12`: the composite z-score was found to be 0.676.
